# Activity calls are given as the source filed them. Calls come from the whole dose curve; as a rule, active = well fitted curve in the direction sought with a large enough effect; inconclusive = small, poorly fitted or top-dose-only effect, or effect the other way, or another doubt; inactive = no such curve, though single readings can be large or run the other way.
# Molecular target: Beta-2 adrenergic receptor (Homo sapiens) (UniProt P07550)
# Test: qHTS validation assay of beta-arrestin-biased ligands of beta2-adrenergic receptor (AID 485366)
# Details: cell-based beta-arrestin recruitment to ADRB2, qHTS; series mostly up to 46.1 µM
# From the text: NIH Molecular Libraries Probe Production Network [MLPCN]
# NIH Chemical Genomics Center [NCGC]
# PI: Bryan Roth and Bob Lefkowitz
# The concept of biased agonism is an emerging concept of molecular pharmacology which proposes that seven transmembrane receptors (7TMRs) or G protein-coupled receptors (GPCRs), exist in multiple signaling conformations and complexes and that ligands (either agonists or antagonists) can induce signaling biased responses for distinct signal transduction cascades.
# Furthermore, accumulating evidence over the last decade has drawn attention to a novel function of beta-arrestins as signal transducers that scaffold various signaling molecules upon activation of 7TMRs. […] This beta-arrestin-biased signaling presumably leads to distinct physiological outcomes from those by G protein activation.
# Additionally, the active receptor conformations which […] on this beta-arrestin signaling are likely different from those activating G protein signaling
# The goal of this screening project will be to discover and optimize novel beta-arrestin-biased ligands for beta2-AR signaling. A luminescent cell-based assay for beta2-AR-mediated agonism, known as the Tango assay, has been validated in which ligand binding of a recombinant beta2-AR and subsequent recruitment of a recombinant beta-arrestin lead to the release of the transcriptional activator tTA, which upregulates transcription of a tTA-responsive luciferase gene. […] Compounds were screened as a concentration-titration series that ranged from 46 microM to 0.6 nM.
# NCGC Assay Protocol Summary:
# Tango cells were dispensed into white, solid, tissue-culture-treated 1536-well plates at 1500 cells/well in DMEM, containing 1% fetal bovine serum (FBS). Then, 23 nL of compounds or DMSO were delivered to each well using a pin tool. Plates were incubated at 37 degrees C, 5% CO2 for 18 hr. Then 2.5 uL luminescent substrate mix (in-house prepared: 150 mM Tris-Cl, pH 7.6, 3 mM MgCl2, 1% Triton X-100, 5 mM DTT, 0.5 mM CoA, 0.15 mM ATP, 0.44 mM D-luciferin, final concentrations) was added to each well. Plates were then incubated for 15 minutes at room temperature, and subsequently measured on a ViewLux plate reader for luminescent signal using a clear filter with a 10 second exposure and 2x binning. The %Activity was determined from the corrected luminescence values.
# Concentration-response curves were fitted to the signals arising from the resulting luminescence. The concentration-effect curves were then classified based on curve quality (r2), response magnitude and degree of measured activity, and compounds were subsequently categorized based on their curve class.
# Keywords: biased agonism, beta2-AR, beta-arrestin, GPCR, 7TMR, Tango, luminescence, MLSMR, MLPCN, NIH Roadmap, qHTS, NCGC
# Chain of Beta-2 adrenergic receptor (Homo sapiens) (P07550 whole entry, looked up): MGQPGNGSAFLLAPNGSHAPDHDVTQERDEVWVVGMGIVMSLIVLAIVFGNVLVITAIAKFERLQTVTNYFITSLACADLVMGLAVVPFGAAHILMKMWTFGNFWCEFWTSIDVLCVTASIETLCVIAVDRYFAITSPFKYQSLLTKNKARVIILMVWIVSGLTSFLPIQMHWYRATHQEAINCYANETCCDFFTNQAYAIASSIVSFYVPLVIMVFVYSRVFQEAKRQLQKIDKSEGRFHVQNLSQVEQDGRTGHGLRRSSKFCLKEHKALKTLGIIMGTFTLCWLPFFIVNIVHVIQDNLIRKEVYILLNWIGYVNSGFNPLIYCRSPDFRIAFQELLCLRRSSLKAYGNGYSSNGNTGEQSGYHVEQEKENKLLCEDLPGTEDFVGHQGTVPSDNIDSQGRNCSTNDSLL
row,SMILES,outcome
1,Nc1ncnc2c1ncn2[C@@H]1O[C@H](COP(=O)(O)CP(=O)(O)OP(=O)(O)O)[C@@H](O)[C@H]1O,inactive
2,CCCCCCCCCCCCCCCC(=O)OC(CC(=O)O)C[N+](C)(C)C (stereo not given),inactive
3,CC1CN(S(=O)(=O)c2cccc3cnccc23)CCN1 (stereo not given),inactive
4,CCCCCCCCCCCCCCCCCCNC(=O)OCC(COP(=O)([O-])OCC[n+]1ccsc1)OC (stereo not given),inactive
5,Fc1cccc(/C=N/N=C/c2cccc(F)c2)c1,inactive
6,OC[C@H]1O[C@@H](n2cnc3c(NC4CCCCC4)ncnc32)[C@H](O)[C@@H]1O,inactive
7,N#C/C(=C\c1ccc(-c2cc(Cl)ccc2Cl)o1)C(=O)Nc1cccc2ncccc12,inactive
8,CCOC(=O)C1=C(C)NC(C)=C(C(=O)OCC)C1c1c(F)c(F)c(F)c(F)c1F,inactive
9,O=c1[nH]c2cc(C(F)(F)F)ccc2n1-c1cc(C(F)(F)F)ccc1O,inactive
10,CCOC(=O)N1CCN(/[N+]([O-])=N/Oc2ccc([N+](=O)[O-])cc2[N+](=O)[O-])CC1,inactive
11,CN(C)c1nc(N)c(C(=O)N=C(N)N)nc1Cl,inactive
12,Cc1ccc(S(=O)(=O)/C=C/C#N)cc1,inactive
13,O=C(c1cc(O)c(O)c([N+](=O)[O-])c1)c1ccccc1F,inactive
14,c1cnc2c(c1)ccc1cccnc12,inactive
15,NC(N)=NC(=O)c1nc(Cl)c(N2CCCCCC2)nc1N,inactive
16,CCCCCCCCCCCCCCCCCC(=O)NCC(COP(=O)([O-])OCC[N+](C)(C)C)OCC (stereo not given),inactive
17,OC[C@H]1O[C@@H](n2cnc3c(Nc4ccccc4)ncnc32)[C@H](O)[C@@H]1O,inactive
18,CO/S(=N\S(=O)(=O)c1ccc(Cl)cc1)c1ccc([N+](=O)[O-])cc1 (stereo not given),inactive
19,O=C(Nc1ccccc1)c1cc([N+](=O)[O-])ccc1Cl,inactive
20,CN(C)CCC(c1ccc(Cl)cc1)c1ccccn1 (stereo not given),inactive

row,SMILES,outcome
1,O=C(O)CNC(=O)C(CS)Cc1ccccc1 (stereo not given),inactive
2,CCCCCCCC/C=C\CCCCCCCC(=O)NCCO,inactive
3,CC(N)C(=O)OC(C)(C)Cc1ccc(Cl)cc1 (stereo not given),inactive
4,CSc1nc(N)c2ncn([C@@H]3O[C@H](COP(=O)(O)OP(=O)(O)OP(=O)(O)O)[C@@H](O)[C@H]3O)c2n1,inactive
5,CCCCCCCCCCCCCCCC(=O)NCC(COP(=O)([O-])OCC[N+](C)(C)C)OCC (stereo not given),inactive
6,CC12C(=O)OC(=O)C1(C)C1CCC2O1 (stereo not given),inactive
7,C=C[C@H]1CN2CC[C@@H]1C[C@@H]2[C@@H](O)c1ccnc2ccc(OC)cc12,inactive
8,CC[C@@H](C)[C@H]1O[C@]2(CC[C@H]1C)C[C@@H]1C[C@@H](CC=C(C)[C@@H](O[C@H]3C[C@H](OC)[C@@H](O[C@H]4C[C@H](OC)[C@@H](O)[C@H](C)O4)[C@H](C)O3)[C@@H](C)C=CC=C3CO[C@@H]4[C@H](O)C(C)=C[C@@H](C(=O)O1)[C@]34O)O2,inactive
9,C=CC(N)CCC(=O)O (stereo not given),inactive
10,CCCC1(C)C(C#N)(C#N)C1(C#N)C#N,inactive
11,CSc1ccccc1N1CCN(CCCCCC(=O)NC2CCCc3ccccc32)CC1 (stereo not given),inactive
12,CC(C)Cc1ccc([C@H](C)C(=O)O)cc1,inactive
13,CCN(CC)c1ncnc2c1ncn2[C@@H]1O[C@H](COP(=O)(O)OP(=O)(O)C(Br)(Br)P(=O)(O)O)[C@@H](O)[C@H]1O,inactive
14,CC(=O)SCC[N+](C)(C)C,inactive
15,CN1[C@@H](CC(=O)c2ccccc2)CCC[C@H]1C[C@H](O)c1ccccc1,inactive
16,CO/N=C(\C(=O)N[C@@H]1C(=O)N2C(C(=O)O)=C(COC(C)=O)CS[C@H]12)c1csc(N)n1,inactive
17,O=C1NC(=O)/C(=C/c2ccc3nccnc3c2)S1,inactive
18,COc1ccccc1N1CCN(CCN(C(=O)c2ccc(I)cc2)c2ccccn2)CC1,inactive
19,COc1cc2nc(N3CCN(C(=O)OCc4ccccc4)C(C(=O)NC(C)(C)C)C3)nc(N)c2cc1OC (stereo not given),inactive
20,NC[C@@H]1O[C@H](C23CC4CC(CC(C4)C2)C3)Cc2c1ccc(O)c2O,inactive
